From PubChem BioAssay (EPA / NIEHS) come the findings set out here.

Common to all, as to conditions: mRNA level, 48 h; actives raise or lower the signal
Read-out in test [1]: Glutamate-cysteine ligase catalytic (GCLC), GCLC (gene 2729)
Description: LTEA_HepaRG_GCLC: Life Technologies and Expression Analysis (LTEA) Assay for Glutamate-cysteine ligase catalytic (GCLC) using HepaRG (AID 2283498). The procedure, abridged:
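Oxidative-stress marker GCLC is measured as mRNA change in human HepaRG liver cells after 48 h chemical treatment in 0.5% DMSO, eight concentrations from 100 uM. Activity is fitted bidirectionally against vehicle.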

Read-out in test [2]: growth arrest and DNA damage 45 (GADD45G), GADD45G (gene 10912)
Description: LTEA_HepaRG_GADD45G: Life Technologies and Expression Analysis (LTEA) Assay for growth arrest and DNA damage 45 (GADD45G) using HepaRG (AID 2283499). In outline: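 Gain or loss of GADD45G mRNA, quantified by TaqMan qRT-PCR against three housekeeping genes, is fitted in both directions relative to 0.5% DMSO. Human HepaRG cultures receive test chemical for 48 h at up to 100 uM.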

Read-out in test [3]: Glutamate-cysteine ligase regulatory (GCLM), GCLM (gene 2730)
As to the kind of experiment: LTEA_HepaRG_GCLM: Life Technologies and Expression Analysis (LTEA) Assay for Glutamate-cysteine ligase regulatory (GCLM) using HepaRG (AID 2283500). The procedure, abridged:
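HepaRG, 48 h dosing, 100 uM top, half-log x8, 0.5% DMSO vehicle. Readout: GCLM mRNA by TaqMan qRT-PCR, housekeeping-normalized (ACTB/GAPDH/POLR2A). Curves fit bidirectionally vs DMSO baseline.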

Read-out in test [4]: Glutathione S-transferase M3 (GSTM3), GSTM3 (gene 2947)
Description: LTEA_HepaRG_GSTM3: Life Technologies and Expression Analysis (LTEA) Assay for Glutathione S-transferase M3 (GSTM3) using HepaRG (AID 2283501). In outline:
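HepaRG, plated 48 h, then serum-free induction medium; test chemical 48 h, duplicate; 100 uM top, half-log x8, 0.5% DMSO. Read-out: GSTM3 mRNA (TaqMan qRT-PCR, Fluidigm array). Bidirectional fit vs DMSO.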

Read-out in test [5]: Heat shock 70 kDa protein 1 (HSPA1A), gene 3303
Description: LTEA_HepaRG_HSPA1A: Life Technologies and Expression Analysis (LTEA) Assay for Heat shock 70 kDa protein 1 (HSPA1A) using HepaRG (AID 2283502). The procedure, abridged: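 HepaRG, 48 h exposure, 8-pt half-log CRC from 100 uM in 0.5% DMSO, duplicates. Readout: TaqMan qRT-PCR of HSPA1A mRNA, housekeeping-normalized (ACTB/GAPDH/POLR2A). Bidirectional fit vs 0.5% DMSO baseline.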

Read-out in test [6]: Hypoxia-inducible factor 1-alpha (Homo sapiens) (UniProt Q16665)
As to the kind of experiment: LTEA_HepaRG_HIF1A: Life Technologies and Expression Analysis (LTEA) Assay for Hypoxia-inducible factor 1 (HIF1A) Trancription factor using HepaRG (AID 2283503). In outline:
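Gain- or loss-of-signal HIF1A mRNA changes are fitted against a DMSO baseline. HepaRG cultures receive eight concentrations, highest 100 uM, for 48 h in serum-free induction medium with 0.5% DMSO.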

Read-out in test [7]: 3-Hydroxy-3-Methylglutaryl-CoA Synthase 2 (HMGCS2), HMGCS2 (gene 3158)
As to the kind of experiment: LTEA_HepaRG_HMGCS2: Life Technologies and Expression Analysis (LTEA) Assay for 3-Hydroxy-3-Methylglutaryl-CoA Synthase 2 (HMGCS2) using HepaRG (AID 2283504). The procedure, abridged:
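HepaRG, plated 48 h then switched to serum-free induction media; cmpd 8-pt, max 100 uM, 1/2-log, 0.5% DMSO, n=2, 48 h. HMGCS2 mRNA by Fluidigm TaqMan qRT-PCR, ACTB/GAPDH/POLR2A norm; bidirectional fit vs DMSO.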

Read-out in the next test: HGF (gene 3082)
As to the kind of experiment: LTEA_HepaRG_HGF: Life Technologies and Expression Analysis (LTEA) Assay for Hepatocyte Growth Facto (HGF) using HepaRG (AID 2283505). In outline: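 Read-out is HGF transcript level by qRT-PCR, normalized to three housekeeping genes, fitted bidirectionally against 0.5% DMSO vehicle. Human HepaRG cells received test chemicals for 48 h at up to 100 uM.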

Read-out in test [8]: Insulin Like Growth Factor 1 (IGF1), IGF1 (gene 3479)
As to the kind of experiment: LTEA_HepaRG_IGF1: Life Technologies and Expression Analysis (LTEA) Assay for Insulin Like Growth Factor 1 (IGF1) using HepaRG (AID 2283506). The procedure, abridged: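 qRT-PCR readout of IGF1 mRNA, normalized to three housekeeping genes, after 48 h chemical exposure of HepaRG cells. Concentrations: 8-point half-log series, top 100 uM, 0.5% DMSO vehicle. Gain or loss fitted against DMSO baseline.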

Read-out in test [9]: Intercellular Adhesion Molecule 1 (ICAM1), ICAM1 (gene 3383)
Description: LTEA_HepaRG_ICAM1: Life Technologies and Expression Analysis (LTEA) Assay for Intercellular Adhesion Molecule 1 (ICAM1) using HepaRG (AID 2283507). The procedure, abridged:
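Readout is qRT-PCR mRNA level, normalized to three housekeeping genes and fitted bidirectionally against 0.5% DMSO vehicle. Human HepaRG cultures received compound for 48 h, top concentration 100 uM with half-log dilutions.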

Read-out in test [10]: Insulin-like growth factor-binding protein 1 (IGFBP1), IGFBP1 (gene 3484)
Description: LTEA_HepaRG_IGFBP1: Life Technologies and Expression Analysis (LTEA) Assay for Insulin-like growth factor-binding protein 1 (IGFBP1) using HepaRG (AID 2283508). In outline: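 Thawed HepaRG cells are plated for 48 h, switched to serum-free induction medium, then dosed in duplicate for another 48 h (100 uM top, half-log steps). Lysates in RLT go to qRT-PCR, and gain or loss of signal is fitted relative to vehicle.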

Read-out in test [11]: Interleukin 6 (IL6), IL6 (gene 3569)
Description: LTEA_HepaRG_IL6: Life Technologies and Expression Analysis (LTEA) Assay for Interleukin 6 (IL6) using HepaRG (AID 2283509). The procedure, abridged: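 Changes in IL6 mRNA, up or down relative to 0.5% DMSO controls, were derived from concentration-response curves in human HepaRG cells treated for 48 h at up to 100 uM, with ACTB, GAPDH and POLR2A as normalizers.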

Read-out in test [12]: Interleukin 6 Receptor (IL6R), IL6R (gene 3570)
Description: LTEA_HepaRG_IL6R: Life Technologies and Expression Analysis (LTEA) Assay for Interleukin 6 Receptor (IL6R) using HepaRG (AID 2283510).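 On AC50: differentiated human HepaRG liver cells in serum-free induction medium.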 In outline: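 HepaRG, 48 h exposure, 8-pt half-log series, top 100 uM, 0.5% DMSO vehicle, duplicates. Read-out: TaqMan qRT-PCR of IL6R transcript, housekeeping-gene normalized. Gain or loss fitted relative to DMSO baseline.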

Read-out in test [13]: Potassium channel subfamily K member 1 (KCNK1), KCNK1 (gene 3775)
As to the kind of experiment: LTEA_HepaRG_KCNK1: Life Technologies and Expression Analysis (LTEA) Assay for Potassium channel subfamily K member 1 (KCNK1) using HepaRG (AID 2283511). In outline:
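Human HepaRG cultures receive test chemicals for 48 h in 0.5% DMSO, top concentration 100 uM with half-log dilutions. Induction or suppression of KCNK1 mRNA relative to DMSO is derived by bidirectional fitting of qRT-PCR data.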

Read-out in test [14]: Keratin 19 (KRT19), KRT19 (gene 3880)
Description: LTEA_HepaRG_KRT19: Life Technologies and Expression Analysis (LTEA) Assay for Keratin 19 (KRT19) using HepaRG (AID 2283512). In outline:
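KRT19 transcript levels, measured by Fluidigm qRT-PCR against three housekeeping genes, are fitted for gain or loss of signal relative to DMSO. Human HepaRG cells receive test chemicals (top 100 uM, half-log steps, 0.5% DMSO) for 48 hours.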

Read-out in test [15]: JUN Transcription Factor, JUN (gene 3725)
As to the kind of experiment: LTEA_HepaRG_JUN: Life Technologies and Expression Analysis (LTEA) Assay for JUN Transcription Factor using HepaRG (AID 2283513). In outline:
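HepaRG, 48 h exposure, 8-pt half-log series top 100 uM, 0.5% DMSO, duplicate. JUN mRNA by qRT-PCR (Fluidigm), housekeeping-normalized (ACTB/GAPDH/POLR2A); bidirectional curve fit vs DMSO baseline.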

Read-out in test [16]: Lipase C (LIPC), LIPC (gene 3990)
Description: LTEA_HepaRG_LIPC: Life Technologies and Expression Analysis (LTEA) Assay for Lipase C (LIPC) using HepaRG (AID 2283514). In outline:
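In this multiplexed gene-expression screen, human HepaRG cultures received test chemicals for 48 h across eight concentrations with 100 uM highest, in duplicate. Values reflect LIPC mRNA induction or suppression versus DMSO vehicle, from normalized qRT-PCR.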

Read-out in test [17]: Lipoprotein lipase (LPL), LPL (gene 4023)
Description: LTEA_HepaRG_LPL: Life Technologies and Expression Analysis (LTEA) Assay for Lipoprotein lipase (LPL) using HepaRG (AID 2283515). In outline:
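Concentration-response testing used half-log steps from 100 uM in 0.5% DMSO on human HepaRG cells, 48 h, duplicate wells. Phenobarbital 1 mM served as induction control; LPL mRNA was normalized to ACTB, GAPDH, POLR2A.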

Read-out in test [18]: MicroRNA 122 (MIR122), gene 406906
Description: LTEA_HepaRG_MIR122: Life Technologies and Expression Analysis (LTEA) Assay for MicroRNA 122 (MIR122) using HepaRG (AID 2283516). Further: the transcript read is the microRNA miR-122. The procedure, abridged: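 qRT-PCR read-out (TaqMan, Fluidigm array), normalized to three housekeeping genes; HepaRG cells dosed 48 h at 8 concentrations up to 100 uM in 0.5% DMSO, duplicate; gain or loss fitted against DMSO baseline.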

Read-out in test [19]: matrix metalloproteinase-10 (MMP10), MMP10 (gene 4319)
Description: LTEA_HepaRG_MMP10: Life Technologies and Expression Analysis (LTEA) Assay for matrix metalloproteinase-10 (MMP10) using HepaRG (AID 2283517). The procedure, abridged:
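In differentiated HepaRG cultures kept in 0.5% DMSO, test chemicals act for 48 h over an eight-point range with a top dose of 100 uM. Expression is then quantified by TaqMan RT-PCR against ACTB, GAPDH and POLR2A.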

Calls of active or inactive are those of the source. How the source made its calls: active means hit-call score of the fitted dose curve at least 0.9, where 1 is the maximum; inactive means score below 0.9.

Hypoxia-inducible factor 1-alpha (Homo sapiens), sequence (Q16665 whole entry, looked up): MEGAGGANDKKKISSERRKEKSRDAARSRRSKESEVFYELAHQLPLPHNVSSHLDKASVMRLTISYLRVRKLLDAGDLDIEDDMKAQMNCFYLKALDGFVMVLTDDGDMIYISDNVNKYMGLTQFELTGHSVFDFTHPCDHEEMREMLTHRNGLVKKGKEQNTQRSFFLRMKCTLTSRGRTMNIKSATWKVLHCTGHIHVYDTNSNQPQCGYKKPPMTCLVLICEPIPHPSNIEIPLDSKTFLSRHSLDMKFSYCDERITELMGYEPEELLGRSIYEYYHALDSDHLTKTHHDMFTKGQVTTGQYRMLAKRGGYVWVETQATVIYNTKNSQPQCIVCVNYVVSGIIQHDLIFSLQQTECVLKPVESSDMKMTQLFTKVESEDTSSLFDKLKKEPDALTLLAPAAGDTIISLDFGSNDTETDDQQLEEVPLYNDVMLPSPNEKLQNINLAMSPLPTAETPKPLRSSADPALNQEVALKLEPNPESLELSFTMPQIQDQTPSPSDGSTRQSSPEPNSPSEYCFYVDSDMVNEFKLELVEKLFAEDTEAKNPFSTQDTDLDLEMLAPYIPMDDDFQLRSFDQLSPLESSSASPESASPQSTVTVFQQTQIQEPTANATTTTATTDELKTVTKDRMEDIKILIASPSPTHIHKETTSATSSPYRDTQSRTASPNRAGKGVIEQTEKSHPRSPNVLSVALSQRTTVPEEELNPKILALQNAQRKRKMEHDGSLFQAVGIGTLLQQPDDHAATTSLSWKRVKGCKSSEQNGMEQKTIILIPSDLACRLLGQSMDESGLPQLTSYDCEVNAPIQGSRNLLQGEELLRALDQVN

Regarding `C=CCC1=C(C)[C@@H](OC(=O)[C@@H]2[C@@H](C=C(C)C)C2(C)C)CC1=O`, the molecule was called inactive in test [1], in [2], in test [3], in test [4], in [5] and in test [6]. Besides, the molecule was called inactive (with HGF (gene 3082); in test [9]; in test [10]; in test [11]; in test [12]; in test [13]). Besides, the molecule was classed as inactive in test [14], in [15], in test [17], in test [18] and in test [19]. Besides, the AC50 in test [7] is 50 µM (active); in test [8], 50 µM (active); in [16], 81.5 µM (active).
`N#Cc1nn(-c2c(Cl)cc(C(F)(F)F)cc2Cl)c(N)c1S(=O)C(F)(F)F` (stereo not given): the result in test [1], in test [9] and in test [13] was inactive. For the same molecule, the AC50 is 31.5 µM (active) in test [2]; 29.1 µM (active) in test [3]; 80.8 µM (active) in test [4]; 11.9 µM (active) in [5]; 79.5 µM (active) in test [6]; 38.3 µM (active) in [7]. Besides, the AC50 is 90.3 µM (active) with HGF (gene 3082); 13.4 µM (active) in test [8]; 47.7 µM (active) in test [10]; 44.8 µM (active) in [11]; 91.4 µM (active) in test [12]; 12.6 µM (active) in test [14]. In addition, the AC50 is 50.2 µM (active) in test [15]; 42.6 µM (active) in test [16]; 31.3 µM (active) in test [17]; 59.2 µM (active) in test [18]; 30.7 µM (active) in test [19].
